The text below walks through data of PubChem BioAssay AID1488 (Vanderbilt High Throughput Screening Facility, 2009).

Screen size: about 1,700 compounds; about 310 (18%) were called active. Another 25% or so got no clear call; they are omitted.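 Rule for the calls: active = fluorescence change differs from the solvent-only DMSO control mean at a set confidence level in both duplicate runs; inconclusive = differs from solvent-only control mean in just one of two runs; inactive = the rest.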 This excerpt belongs to a sample that is enriched for actives.

Muscarinic acetylcholine receptor M1 (Rattus norvegicus), sequence (P08482 whole entry, looked up): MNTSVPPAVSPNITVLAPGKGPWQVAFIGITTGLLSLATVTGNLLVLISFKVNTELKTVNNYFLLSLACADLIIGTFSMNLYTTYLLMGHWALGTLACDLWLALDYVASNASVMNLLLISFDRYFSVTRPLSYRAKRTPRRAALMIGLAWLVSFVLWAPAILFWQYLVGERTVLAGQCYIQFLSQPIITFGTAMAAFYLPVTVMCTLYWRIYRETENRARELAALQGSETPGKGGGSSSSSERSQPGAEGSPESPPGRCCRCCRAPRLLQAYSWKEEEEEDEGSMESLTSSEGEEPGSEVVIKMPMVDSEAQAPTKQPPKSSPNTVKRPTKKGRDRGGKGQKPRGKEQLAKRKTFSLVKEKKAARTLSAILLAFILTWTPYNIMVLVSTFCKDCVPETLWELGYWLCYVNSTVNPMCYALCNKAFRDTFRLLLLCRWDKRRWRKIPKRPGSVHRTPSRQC

This assay addresses Muscarinic acetylcholine receptor M1 (Rattus norvegicus) (UniProt P08482). Briefly: direct agonism at rat M1 receptor – CHO-M1 cells, Fluo-4 calcium, duplicate retest, confirmation (AID 1488).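 Note: an EC20 dose of acetylcholine follows compound addition during the same imaging run; raw fluorescence intensity difference in instrument units with no normalization to controls.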 As to conditions: Fluo-4 calcium fluorescence, agonist mode, at 10 µM, actives lie on both sides.
As for `Cc1ccc(C(=O)COc2cccc(NC(=O)c3ccco3)c2)cc1`, the fluorescence change (max-min) is 131 (active). For `Cc1cc(NC(=O)COc2ccc(Cl)cc2Cl)n(CCC#N)n1`, the fluorescence change (max-min) was -3.95 (inactive). Then `COc1ccccc1Cc1nc(-c2ccc(C)cc2)no1`, with -14 (inactive). `COc1ccccc1N1CCN(C(=O)c2c(-c3c(Cl)cccc3Cl)noc2C)CC1`: the fluorescence change (max-min) is -19.2 (inactive). As for `COc1ccccc1NC1=NC(c2ccc(Cl)cc2)N=C(N)N1` (stereo not drawn), the figure is -28.2 (active); as for `CC(C[N+](C)(C)C)OC(N)=O` (stereo not drawn), 389 (active).

On to `CCOc1ccc2nc(N3CCCN(C(=O)Nc4ccccc4C)CC3)c(C#N)cc2c1`, for which the fluorescence change (max-min) is 282 (active).

Regarding `O=C(CSc1nnc(-c2ccco2)n1Cc1ccccc1)NC(=O)NCc1ccco1`, the fluorescence change (max-min) is -3.05 (inactive). For the compound `CCOC(=O)c1cc2n(c1N)-c1ccccc1C2=O`, the fluorescence change (max-min) is 1700 (active). As for `CCOc1ccc2[nH]c(=O)c(CN(Cc3nnnn3Cc3ccccc3)CC3CCCO3)cc2c1` (stereo not drawn), the figure is 19.2 (inactive); as for `CCN(CC)c1ccc2cc(C(=O)O)c(=O)oc2c1`, 153 (active).

Turning to `CCOC(=O)CSc1nc2c(sc(=S)n2CCc2ccccc2)c(=O)n1Cc1ccco1`, the fluorescence change (max-min) is -34.1 (active).

Regarding `Cc1nc(CNS(=O)(=O)c2ccc(Oc3ccccc3)cc2)cs1`, the fluorescence change (max-min) is -2.69 (inactive). As for `FC(F)(F)COc1nc(N2CCCCC2)nc(N2CCNCC2)n1`, the figure is -8.96 (inactive); as for `COC(=O)c1ccc(CSc2nc3ccccc3c(=O)n2-c2cccc(OC)c2)o1`, -9.69 (inactive); as for `O=C(Nc1ccccc1N1CCN(C(=O)c2ccccc2)CC1)c1ccc2c(c1)OCO2`, -2.28 (inactive). Turning to `CC1CCCC(C)N1C(=O)CN1CCN(c2nc(-c3ccc(F)cc3)cs2)CC1` (stereo not drawn), the fluorescence change (max-min) is -5.14 (inactive). For `O=C(Nc1nc(-c2ccc3c(c2)OCO3)cs1)c1ccncc1`, the fluorescence change (max-min) was -8.33 (inactive). With `CC(=O)Nc1ccc(NC(=O)CN2CCCC(C)C2)c(Cl)c1` (stereo not drawn), the fluorescence change (max-min) is -10.1 (inactive).

As to `CCOc1cc(N2CCOCC2)c(OCC)cc1NC(=O)COc1cccc2cccnc12`, the fluorescence change (max-min) was -14.8 (inactive).

As for `O=C1c2ccccc2-c2ncnc3c(N4CCOCC4)cc(N4CCOCC4)c1c23`, the fluorescence change (max-min) was -15.7 (inactive). Then `CC(C)OCCCNc1ncnc2c1[nH]c1ccc(F)cc12`, with 51.6 (active); and `CN1C(=O)c2ccc(NC(=O)c3c(F)c(F)c(F)c(F)c3F)cc2C1=O`, with 1.53 (inactive); and `CCOc1cc(-c2nc3cc(C)ccn3c2NCC2CCCO2)ccc1O` (stereo not drawn), with -30.6 (active). For `Fc1ccc2[nH]c3c(N4CCSCC4)ncnc3c2c1`, the fluorescence change (max-min) was 6.07 (inactive). Regarding `COc1cccc2c(C)c(C(=O)O)[nH]c12`, the fluorescence change (max-min) was 4.27 (inactive). Consider `Cc1nn2c(c1-c1ccccc1)N=C(c1ccco1)CC2c1ccccc1` (stereo not drawn), for which the fluorescence change (max-min) is 21.8 (inactive). `O=C(CSc1nnc(Cn2cnc3ccccc32)o1)c1ccccc1`: the fluorescence change (max-min) was -8.96 (inactive).
